# Shown is part of a subset that was picked to be rich in the strongest signals.
# B1: Mincle (Bos taurus) (protein)
# chain: MNSSTSPASQTERRCFSFQLFSWAIAGTSILLLSACFITRCVVTYSIFQLCDEKKFQPPGDSMELSCYNDGSGSVKNCCPLKWFHFQSSCYLFSPDTMSWRASLKNCSSMGAHLVVINTQEEQEFLYYTKPRKKEFYIGLTDQVTEGQWQWVDGTPFTKSLSFWDAGEPNNLVIVEDCATIRDSSNPRQNWNDVPCFFNMFRVCEMPERKI
# Assays:
# Test in all cases: glycan array binding signal (z-score within array); higher = stronger binding
# Settings in all cases: glycan notation: IUPAC condensed, linker removed
# [1] = target: Fuc(a1-2)Gal
# How it was run: (§1)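 Columns mapping to the same glycan were averaged after glycan names were converted to IUPAC-condensed notation. The data come from 3228 arrays in the Consortium for Functional Glycomics database, limited to those with an available protein sequence. Binding is reported as a within-array Z-score averaged across arrays of one protein sequence and across linkers.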
# [2] = target: Fuc(a1-2)Gal(b1-4)GlcNAc(b1-2)Man(a1-3)[Fuc(a1-2)Gal(b1-4)GlcNAc(b1-2)Man(a1-6)]Man(b1-4)GlcNAc(b1-4)GlcNAc
# How it was run: as §1
# [3] = target: Fuc(a1-2)Gal(b1-4)GlcNAc(b1-6)GalNAc
# How it was run: as §1
# [4] = target: Fuc(a1-2)Gal(b1-4)[Fuc(a1-3)]GlcNAc(b1-3)[Neu5Ac(a2-6)Gal(b1-4)GlcNAc(b1-6)]Gal(b1-4)Glc
# How it was run: as §1
# [5] = target: Fuc(a1-2)[Gal(a1-3)]Gal
# How it was run: as §1
# [6] = target: Fuc(a1-2)[Gal(a1-3)]Gal(b1-4)GlcNAc(b1-2)Man(a1-3)[Fuc(a1-2)[Gal(a1-3)]Gal(b1-4)GlcNAc(b1-2)Man(a1-6)]Man(b1-4)GlcNAc(b1-4)[Fuc(a1-6)]GlcNAc
# How it was run: as §1
# [7] = target: Fuc(a1-2)[GalNAc(a1-3)]Gal(b1-3)GalNAc(b1-3)Gal(a1-4)Gal(b1-4)Glc
# How it was run: as §1
# [8] = target: Fuc(a1-2)[GalNAc(a1-3)]Gal(b1-3)GlcNAc(b1-2)Man(a1-3)[Fuc(a1-2)[GalNAc(a1-3)]Gal(b1-3)GlcNAc(b1-2)Man(a1-6)]Man(b1-4)GlcNAc(b1-4)[Fuc(a1-6)]GlcNAc
# How it was run: as §1
# [9] = target: Fuc(a1-2)[GalNAc(a1-3)]Gal(b1-4)GlcNAc(b1-2)Man(a1-3)[Fuc(a1-2)[GalNAc(a1-3)]Gal(b1-4)GlcNAc(b1-2)Man(a1-6)]Man(b1-4)GlcNAc(b1-4)GlcNAc
# How it was run: as §1
# [10] = target: Fuc(a1-3)[Gal(b1-4)]Glc6S
# How it was run: as §1
# [11] = target: Fuc(a1-3)[Gal3S(b1-4)]GlcNAc6S
# How it was run: as §1
# [12] = target: Gal(a1-3)Gal(b1-3)GlcNAc(b1-3)GalNAc
# How it was run: as §1
# [13] = target: Gal(a1-3)Gal(b1-3)[Fuc(a1-4)]GlcNAc(b1-2)Man(a1-3)[Gal(a1-3)Gal(b1-3)[Fuc(a1-4)]GlcNAc(b1-2)Man(a1-6)]Man(b1-4)GlcNAc(b1-4)GlcNAc
# How it was run: as §1
# [14] = target: Gal(a1-3)Gal(b1-4)Glc
# How it was run: as §1
# [15] = target: Gal(a1-3)Gal(b1-4)GlcNAc(b1-3)GalNAc
# How it was run: as §1
# [16] = target: Gal(a1-3)Gal(b1-4)[Fuc(a1-3)]GlcNAc
# How it was run: as §1
# [17] = target: Gal(a1-4)Gal(b1-4)Glc
# How it was run: as §1
# [18] = target: Gal(a1-4)Gal(b1-4)GlcNAc(b1-2)Man(a1-3)[Gal(a1-4)Gal(b1-4)GlcNAc(b1-2)Man(a1-6)]Man(b1-4)GlcNAc(b1-4)GlcNAc
# How it was run: as §1
# [19] = target: Gal(a1-4)Gal(b1-4)GlcNAc(b1-3)Gal(b1-4)Glc
# How it was run: as §1
# [20] = target: Gal(b1-3)Gal(b1-4)GlcNAc
# How it was run: as §1
# [21] = target: Gal(b1-3)GalNAc
# How it was run: as §1
# [22] = target: Gal(b1-3)GlcNAc(b1-3)Gal(b1-4)GlcNAc(b1-2)Man(a1-3)[Gal(b1-3)GlcNAc(b1-3)Gal(b1-4)GlcNAc(b1-2)Man(a1-6)]Man(b1-4)GlcNAc(b1-4)GlcNAc
# How it was run: as §1
# [23] = target: Gal(b1-3)GlcNAc6S
# How it was run: as §1
# [24] = target: Gal(b1-3)[Fuc(a1-4)]GlcNAc(b1-2)Man
# How it was run: as §1
# [25] = target: Gal(b1-4)Glc6S
# How it was run: as §1
# [26] = target: Gal(b1-4)GlcNAc
# How it was run: as §1
# [27] = target: Gal(b1-4)GlcNAc(b1-2)[Gal(b1-4)GlcNAc(b1-6)]Man(a1-6)[Gal(b1-4)GlcNAc(b1-2)Man(a1-3)]Man(b1-4)GlcNAc(b1-4)GlcNAc
# How it was run: as §1
# [28] = target: Gal(b1-4)GlcNAc(b1-3)Gal(b1-4)GlcNAc(b1-2)Man(a1-3)[Gal(b1-4)GlcNAc(b1-3)Gal(b1-4)GlcNAc(b1-2)Man(a1-6)]Man(b1-4)GlcNAc(b1-4)[Fuc(a1-6)]GlcNAc
# How it was run: as §1
# [29] = target: Gal(b1-4)GlcNAc(b1-3)Gal(b1-4)GlcNAc(b1-3)Gal(b1-4)GlcNAc(b1-3)Gal(b1-4)GlcNAc(b1-3)Gal(b1-4)GlcNAc(b1-3)Gal(b1-4)GlcNAc(b1-2)Man(a1-3)[Gal(b1-4)GlcNAc(b1-3)Gal(b1-4)GlcNAc(b1-3)Gal(b1-4)GlcNAc(b1-3)Gal(b1-4)GlcNAc(b1-3)Gal(b1-4)GlcNAc(b1-3)Gal(b1-4)GlcNAc(b1-2)Man(a1-6)]Man(b1-4)GlcNAc(b1-4)GlcNAc
# How it was run: as §1
# [30] = target: Gal(b1-4)GlcNAc(b1-3)[Gal(b1-4)GlcNAc(b1-6)]Gal(b1-4)GlcNAc
# How it was run: as §1
# [31] = target: Gal3S(b1-3)[Fuc(a1-4)]GlcNAc
# How it was run: as §1
binder,measurement,setting,value
B1,glycan array binding signal (z-score),[1],3.49
same,glycan array binding signal (z-score),[2],1.4
same,glycan array binding signal (z-score),[3],-0.168
same,glycan array binding signal (z-score),[4],-0.411
same,glycan array binding signal (z-score),[5],-0.737
same,glycan array binding signal (z-score),[6],-0.601
same,glycan array binding signal (z-score),[7],-0.374
same,glycan array binding signal (z-score),[8],0.364
same,glycan array binding signal (z-score),[9],0.419
same,glycan array binding signal (z-score),[10],-0.342
same,glycan array binding signal (z-score),[11],-0.116
same,glycan array binding signal (z-score),[12],0.019
same,glycan array binding signal (z-score),[13],1.26
same,glycan array binding signal (z-score),[14],0.058
same,glycan array binding signal (z-score),[15],-0.713
same,glycan array binding signal (z-score),[16],-0.559
same,glycan array binding signal (z-score),[17],-0.565
same,glycan array binding signal (z-score),[18],0.919
same,glycan array binding signal (z-score),[19],-0.763
same,glycan array binding signal (z-score),[20],-0.462
same,glycan array binding signal (z-score),[21],-0.37
same,glycan array binding signal (z-score),[22],0.271
same,glycan array binding signal (z-score),[23],-0.773
same,glycan array binding signal (z-score),[24],1.34
same,glycan array binding signal (z-score),[25],0.6
same,glycan array binding signal (z-score),[26],-0.249
same,glycan array binding signal (z-score),[27],-0.55
same,glycan array binding signal (z-score),[28],1.11
same,glycan array binding signal (z-score),[29],0.667
same,glycan array binding signal (z-score),[30],-1.01
same,glycan array binding signal (z-score),[31],3.35

# From the supplement of paper PMC8728848
